Activity calls are given as the source filed them. Calls come from the whole dose curve; as a rule, active = well fitted activation curve with a large enough effect; inconclusive = small, poorly fitted or top-dose-only effect; inactive = no such curve, though single readings can be large or run the other way.
Assay: Confirmatory qHTS for Identification of Small Molecule Activators of Huntingtin-Antisense Promoter Activity
Conditions: HEK293 HTT-AS promoter firefly luciferase reporter, 24 h; series mostly up to 57.5 µM
Procedure, shortened: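 HEK293 luciferase reporter cells, 2,500/well, cultured 24 h, then exposed to compounds at up to 57.5 uM final for 24 h at 37C. Firefly luciferase luminescence read; normalized to vehicle (0%) and zero RLU (-100%).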

Potency, inactive:
CCOC(=O)C1=C(CN(C)Cc2ccccc2)NC(=O)NC1c1ccc(OC)cc1 (stereo not given)
CC(C)Cn1c(-c2ccc(S(=O)(=O)N3CCCC3)cc2)csc1=Nc1ccccc1
COc1ccc(NS(=O)(=O)c2ccc3c(c2)CCN3C(=O)C2CC2)cc1OC
O=C(C1CCC(CNS(=O)(=O)c2cccs2)CC1)N1CCN(c2ccc(Cl)cc2)CC1 (stereo not given)
Cc1cccc(NS(=O)(=O)c2ccc3c(c2)CCN3C(=O)C2CCC2)c1
COc1ccc(OC)c(CCNC(=O)C(C)n2nc(C)c3c(C)n(-c4ccc(C)cc4)nc3c2=O)c1 (stereo not given)
Cc1ccc(Cn2c(SCc3ccc(C(=O)NC4CCCC4)cc3)nc3ccncc32)cc1
Cc1ccc(CNC(=O)c2c(Nc3ccccc3C)sc(C(=O)c3ccc(F)cc3)c2N)cc1
Cc1ccc(CCNC(=O)C2CCN(c3nnc(-n4cccc4CNc4ccc(C)cc4)s3)CC2)cc1
CC(=O)N1CCCc2cc(S(=O)(=O)N(C)CC(=O)Nc3ccc(Cl)cc3C)ccc21
COc1ccc(Nc2c3c(nc4ccc(NC(=O)/C=C/c5cccc(OC)c5OC)cc24)CCCC3)cc1OC
Cc1ccc(C(=O)NCc2ccc3c(c2)CCN3C(=O)c2ccc(C)cc2)cc1
CC(=O)c1ccc(N2CCN(c3ncnc4c3cnn4-c3cc(Cl)ccc3C)CC2)cc1
CCOc1ccc(S(=O)(=O)NCCc2sc3nc(-c4ccc(F)cc4)nn3c2C)cc1
Cc1ccc(C(Nc2ccccn2)c2ccc3cccnc3c2O)cc1 (stereo not given)

— PubChem BioAssay AID1508622 (National Center for Advancing Translational Sciences (NCATS), 2021)
